Read-out in assay [1]: C-C motif chemokine 2 (Homo sapiens) (UniProt P13500)
Briefly: BSK_KF3CT_MCP1: BioMAP Diversity Plus: KF3CT Assay for Monocyte Chemoattractant Protein 1 (MCP1/CCL2) Biomarker Activity (AID 2283073). The settings on record: primary human keratinocytes with fibroblasts; actives raise or lower the signal. The procedure, abridged:
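Keratinocytes and foreskin fibroblasts were co-cultured, dosed with chemical, and sampled 24 h later. MCP-1 was quantified by ELISA, and the endpoint was analyzed with bidirectional fitting using DMSO as negative control.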

Read-out in assay [2]: Matrix Metallopeptidase 9 (MMP9), MMP9 (gene 4318)
Briefly: BSK_KF3CT_MMP9: BioMAP Diversity Plus: KF3CT Assay for Matrix Metallopeptidase 9 (MMP9) Biomarker Activity (AID 2283074).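 On AC50: MMP9 protein level quantified by ELISA in the co-culture.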 As to conditions: primary human keratinocytes with fibroblasts; actives raise or lower the signal. The procedure, abridged: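 Keratinocyte plus foreskin fibroblast human primary skin co-culture was dosed with chemical and MMP-9 was quantified by ELISA 24 h later. Bidirectional curve fitting used DMSO as negative control and activity baseline.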

Read-out in assay [3]: urokinase plasminogen activator (uPA), PLAU (gene 5328)
The assay can be described thus: BSK_KF3CT_uPA: BioMAP Diversity Plus: KF3CT Assay for urokinase plasminogen activator (uPA) Biomarker Activity (AID 2283075). The settings on record: primary human keratinocytes with fibroblasts; actives raise or lower the signal. The procedure, abridged: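 Human keratinocyte plus foreskin fibroblast primary co-culture exposed to chemical for 24 h. uPA levels were quantified by ELISA, and activity was fitted bidirectionally against a DMSO negative-control baseline.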

Read-out in assay [4]: CD40, CD40 (gene 958)
The assay can be described thus: BSK_LPS_CD40: BioMAP Diversity Plus: LPS Assay for CD40 Biomarker Activity (AID 2283076). The settings on record: primary human HUVEC with PBMC; actives raise or lower the signal. In a few lines:
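CD40 signal, measured by ELISA, is fitted in both directions relative to DMSO vehicle. The system is an LPS-driven human vascular primary co-culture of endothelial cells and PBMC, sampled 24 h after compound addition.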

Read-out in assay [5]: E-selectin (Homo sapiens) (UniProt P16581)
The assay can be described thus: BSK_LPS_Eselectin: BioMAP Diversity Plus: LPS Assay for Eselectin Biomarker Activity (AID 2283077). The settings on record: primary human HUVEC with PBMC; actives raise or lower the signal. In a few lines: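 Signal of E-selectin, detected by ELISA, served as the endpoint; cells were umbilical vein endothelium with PBMC, read 24 h after treatment. DMSO defined baseline, and both increases and decreases were fitted.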

Read-out in assay [6]: Interleukin-8 (IL8), CXCL8 (gene 3576)
Briefly: BSK_LPS_IL8: BioMAP Diversity Plus: LPS Assay for Interleukin-8 (IL8) Biomarker Activity (AID 2283078). The settings on record: primary human HUVEC with PBMC; actives raise or lower the signal. The procedure, abridged: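 Endothelial cells and PBMC from human donors are co-cultured, treated with chemicals and LPS, then assayed for IL-8 by ELISA after 24 h. Parallel SRB staining (0.1% SRB after 10% TCA fixation, 560 nm) flags cytotoxicity.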

Assay [7] is described as follows: BSK_LPS_SRB: Viability Assessment in the BioMAP Diversity Plus: LPS Assay (AID 2283079).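 Further: total protein by sulforhodamine B absorbance as a cytotoxicity measure; measured one day after compound addition.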 As to conditions: primary human HUVEC with PBMC. The procedure, abridged: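 Overt cytotoxicity was gauged by sulforhodamine B total-protein staining in a primary human vascular endothelial and mononuclear cell co-culture 24 h post-dosing. Activity was fitted in both directions relative to DMSO.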

Read-out in assay [8]: Interleukin-1 alpha (IL1a), IL1A (gene 3552)
Briefly: BSK_LPS_IL1a: BioMAP Diversity Plus: LPS Assay for Interleukin-1 alpha (IL1a) Biomarker Activity (AID 2283080). As to conditions: primary human HUVEC with PBMC; actives raise or lower the signal. In a few lines:
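Measured: IL-1 alpha via ELISA at 24 h in LPS-activated human umbilical vein endothelium–PBMC co-culture. Baseline: DMSO, bidirectional fitting.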

Read-out in assay [9]: Monocyte Chemoattractant Protein-1 (MCP1), CCL2 (gene 6347)
Briefly: BSK_LPS_MCP1: BioMAP Diversity Plus: LPS Assay for Monocyte Chemoattractant Protein-1 (MCP1) Biomarker Activity (AID 2283081). As to conditions: primary human HUVEC with PBMC; actives raise or lower the signal. The procedure, abridged: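 LPS-stimulated HUVEC/PBMC co-culture; chemical, 24 h; MCP-1 by ELISA; bidirectional fit vs DMSO; cytotoxicity via SRB (0.1% stain, 10% TCA fix, 560 nm) in parallel wells.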

The nature of assay [10]: BSK_LPS_PGE2: BioMAP Diversity Plus: LPS Assay for Prostaglandin E2 (PGE2) Biomarker Activity (AID 2283082).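 On AC50: secreted prostaglandin E2 measured by ELISA in LPS-stimulated co-culture.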 As to conditions: primary human HUVEC with PBMC; actives raise or lower the signal. The procedure, abridged:
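LPS-activated HUVEC/PBMC co-culture; cmpd dosed, 24 h; PGE2 by ELISA; bidirectional fit vs DMSO; SRB (0.1%, TCA-fixed, 560 nm) in parallel plates for overt cytotox.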

Read-out in assay [11]: Macrophage colony-stimulating factor (MCSF), CSF1 (gene 1435)
Briefly: BSK_LPS_MCSF: BioMAP Diversity Plus: LPS Assay for Macrophage colony-stimulating factor (MCSF) Biomarker Activity (AID 2283083). The settings on record: primary human HUVEC with PBMC; actives raise or lower the signal. In a few lines:
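Compound is added to a human vascular primary co-culture of umbilical vein endothelium and blood mononuclear cells. After 24 h, M-CSF is quantified by ELISA. Signal changes are fitted in both directions against DMSO.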

Read-out in assay [12]: Tumor necrosis factor (Homo sapiens) (UniProt P01375)
The assay can be described thus: BSK_LPS_TNFa: BioMAP Diversity Plus: LPS Assay for Tumour Necrosis Factor alpha (TNFa) Biomarker Activity (AID 2283085). The settings on record: primary human HUVEC with PBMC; actives raise or lower the signal. The procedure, abridged: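 Read-out is ELISA of TNFa in primary human endothelial cell–PBMC co-cultures at 24 h after compound. Activity in either direction was fitted against DMSO.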

Read-out in assay [13]: Vascular cell adhesion molecule 1 (VCAM1), VCAM1 (gene 7412)
Briefly: BSK_LPS_VCAM1: BioMAP Diversity Plus: LPS Assay for Vascular cell adhesion molecule 1 (VCAM1) Biomarker Activity (AID 2283086). The settings on record: primary human HUVEC with PBMC; actives raise or lower the signal. In a few lines:
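HUVEC + PBMC co-culture, LPS system; compound 24 h; VCAM-1 by ELISA; bidirectional fit vs DMSO control; parallel SRB (0.1%, TCA-fixed, 560 nm) for cytotoxicity.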

Read-out in assay [14]: CD38, CD38 (gene 952)
The assay can be described thus: BSK_SAg_CD38: BioMAP Diversity Plus: SAg Assay for CD38 Biomarker Activity (AID 2283087). As to conditions: primary human HUVEC with PBMC; actives raise or lower the signal. In a few lines:
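Human HUVEC plus PBMC co-culture stimulated with superantigen; CD38 measured by ELISA 24 h after chemical dosing. Fluorescence read-out, bidirectional fit against DMSO; cytotoxicity tracked in parallel by SRB and Alamar Blue.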

Read-out in assay [15]: CD40, CD40 (gene 958)
The assay can be described thus: BSK_SAg_CD40: BioMAP Diversity Plus: SAg Assay for CD40 Biomarker Activity (AID 2283088). As to conditions: primary human HUVEC with PBMC; actives raise or lower the signal. The procedure, abridged: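 Fluorescence ELISA read-out of CD40 from umbilical vein endothelium plus peripheral blood mononuclear cells, sampled 24 h after dosing. Values come from bidirectional curve fitting with DMSO as baseline.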

Read-out in assay [16]: CD69, CD69 (gene 969)
The assay can be described thus: BSK_SAg_CD69: BioMAP Diversity Plus: SAg Assay for CD69 Biomarker Activity (AID 2283089). The settings on record: primary human HUVEC with PBMC; actives raise or lower the signal. In a few lines:
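HUVEC co-cultured with PBMC were dosed with chemical, and CD69 was measured by ELISA with fluorescence read-out 24 h later. Bidirectional curve fitting used DMSO as negative control and activity baseline.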

Read-out in assay [17]: Monocyte Chemoattractant Protein-1 (MCP1), CCL2 (gene 6347)
Briefly: BSK_SAg_MCP1: BioMAP Diversity Plus: SAg Assay for Monocyte Chemoattractant Protein-1 (MCP1) Biomarker Activity (AID 2283090). The settings on record: primary human HUVEC with PBMC; actives raise or lower the signal. In a few lines: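 MCP-1 levels in the endothelial–PBMC SAg co-culture were quantified by ELISA at 24 h post-dosing; both increases and decreases versus DMSO scored. Cytotoxicity monitored by SRB total protein in parallel cultures.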

Read-out in assay [18]: E-selectin (Homo sapiens) (UniProt P16581)
Briefly: BSK_SAg_Eselectin: BioMAP Diversity Plus: SAg Assay for Eselectin Biomarker Activity (AID 2283091). As to conditions: primary human HUVEC with PBMC; actives raise or lower the signal. The procedure, abridged:
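Primary human endothelial cells and peripheral blood mononuclear cells were co-cultured and exposed to chemical for 24 hours. E-selectin levels were then quantified by ELISA, with bidirectional curve fitting normalised to DMSO controls.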

Read-out in assay [19]: Monokine induced gamma interferon (MIG), CXCL9 (gene 4283)
The assay can be described thus: BSK_SAg_MIG: BioMAP Diversity Plus: SAg Assay for Monokine induced gamma interferon (MIG) Biomarker Activity (AID 2283092). The settings on record: primary human HUVEC with PBMC; actives raise or lower the signal. In a few lines: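 HUVEC plus human PBMC co-culture, chemicals dosed and MIG (CXCL9) quantified by ELISA at 24 h. Bidirectional curve fitting against DMSO as negative control and baseline, so both gain and loss of signal count as activity.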

Active and inactive are the calls of the source. How the source made its calls: active means hit-call score of the fitted dose curve at least 0.9, where 1 is the maximum; inactive means score below 0.9.

E-selectin (Homo sapiens), sequence (P16581 whole entry, looked up): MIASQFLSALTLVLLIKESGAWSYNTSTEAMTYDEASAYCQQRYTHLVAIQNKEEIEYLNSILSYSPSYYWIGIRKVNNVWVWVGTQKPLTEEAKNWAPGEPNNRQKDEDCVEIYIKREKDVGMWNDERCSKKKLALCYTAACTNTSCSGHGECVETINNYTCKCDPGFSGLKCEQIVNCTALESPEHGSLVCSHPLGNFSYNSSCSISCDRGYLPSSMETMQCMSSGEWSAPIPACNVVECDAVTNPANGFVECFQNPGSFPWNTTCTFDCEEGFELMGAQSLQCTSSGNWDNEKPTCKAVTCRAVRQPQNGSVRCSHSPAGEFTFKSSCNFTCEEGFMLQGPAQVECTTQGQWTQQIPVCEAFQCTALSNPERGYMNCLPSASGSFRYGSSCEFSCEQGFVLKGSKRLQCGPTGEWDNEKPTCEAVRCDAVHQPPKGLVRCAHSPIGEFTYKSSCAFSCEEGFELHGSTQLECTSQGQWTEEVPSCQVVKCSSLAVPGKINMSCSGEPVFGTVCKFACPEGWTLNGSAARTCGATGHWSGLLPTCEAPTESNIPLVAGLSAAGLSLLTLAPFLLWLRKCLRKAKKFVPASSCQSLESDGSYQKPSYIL
Tumor necrosis factor (Homo sapiens), sequence (P01375 whole entry, looked up): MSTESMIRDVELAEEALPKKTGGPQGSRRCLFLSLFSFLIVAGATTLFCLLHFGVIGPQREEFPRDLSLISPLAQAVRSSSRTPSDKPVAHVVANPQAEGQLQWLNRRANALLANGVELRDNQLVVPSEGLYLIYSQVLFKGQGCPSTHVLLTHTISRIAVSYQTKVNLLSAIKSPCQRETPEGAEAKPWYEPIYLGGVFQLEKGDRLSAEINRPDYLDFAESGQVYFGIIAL

On to `CCOC(=O)CN[C@@H](C(=O)N1CC[C@H]1C(=O)NCc1ccc(/C(N)=N/O)cc1)C1CCCCC1`, for which the outcome in assay [1], in assay [2], in assay [3], in assay [4], in assay [5] and in assay [6] was inactive. For the same compound, the outcome in assay [7], in assay [8], in assay [9], in assay [10], in assay [11] and in [12] was inactive. For the same compound, the result in assay [13], in assay [14], in assay [15], in assay [16], in [17] and in assay [18] was inactive.
The AC50 is the midpoint of the concentration-response curve, whichever way the signal moves. Turning to `O=C(c1ccccc1)c1ccccc1`, the result in assay [1], in assay [2], in [3], in assay [4], in [5] and in assay [6] was inactive. For the same compound, the outcome in [7], in assay [8], in assay [9], in assay [11], in assay [12] and in [13] was inactive. In addition, the outcome in assay [14], in assay [15], in assay [16], in assay [17] and in assay [18] was inactive. The AC50 in assay [10] is 0.569 µM (active).
`CCC(C)c1ccccc1O` (stereo unspecified): the outcome in assay [1], in assay [2], in [3], in assay [4], in assay [5] and in assay [6] was inactive. For the same compound, the result in [7], in assay [8], in assay [9], in assay [11], in [12] and in assay [13] was inactive. For the same compound, the result in assay [14], in assay [15], in assay [16], in assay [17] and in assay [18] was inactive. Also, the half-maximal activity concentration (AC50) in assay [10] is 3.28 µM (active).
As to `O=C1c2ccc(O)c(O)c2C(=O)c2c(O)ccc(O)c21`, the outcome in assay [1], in [2], in assay [3], in assay [4], in assay [5] and in [6] was inactive. For the same compound, the result in assay [7], in assay [8], in [9], in assay [10], in assay [11] and in [12] was inactive. The outcome in assay [13], in assay [14], in [15], in assay [16], in [17] and in [18] was inactive.
As to `Oc1cc2ccccc2cc1O`, the result in [1], in assay [2], in [3], in assay [4], in assay [5] and in [6] was inactive. Also, the result in assay [7], in assay [8], in assay [9], in [10], in [11] and in assay [12] was inactive. Also, the outcome in [13], in [14], in assay [15], in assay [16], in assay [17] and in assay [18] was inactive.
`Clc1ccc(Nc2nnc(Cc3ccncc3)c3ccccc23)cc1`: the outcome in assay [1], in assay [3], in [4], in [5], in [6] and in assay [7] was inactive. The outcome in assay [8], in [9], in [10], in assay [11], in assay [12] and in assay [13] was inactive. The result in [14], in [15], in assay [16], in [17], in assay [18] and in assay [19] was inactive. In addition, the AC50 in assay [2] is 7.58 µM (active).
Take `Cc1ccc(C(=O)c2ccccc2)cc1`: the result in [1], in assay [2], in assay [3], in assay [4], in assay [5] and in assay [6] was inactive. Also, the result in assay [7], in assay [8], in [9], in [11], in assay [12] and in [13] was inactive. The result in [14], in assay [15], in assay [16], in [17] and in [18] was inactive. In assay [10], the AC50 is 1.05 µM (active).
For the compound `O=C1NS(=O)(=O)c2ccccc21`, the result in assay [1], in assay [2], in assay [3], in [4], in assay [5] and in assay [6] was inactive. The result in assay [7], in assay [8], in assay [9], in [10], in assay [11] and in [12] was inactive. In addition, the result in [13], in assay [14], in assay [15], in assay [16], in assay [17] and in [18] was inactive. Further, the result in assay [19] was inactive.

(Values after PubChem BioAssay (EPA / NIEHS).)
